Rows were chosen to be rich in hits. Some 4% of all compounds tested hit in one or more screens of this group.
Beta apoptosis – beta cell apoptosis inhibition; INS-1E cytokine-induced death, ATP luminescence, 48 h; percent of positive-control rescue, neutral wells zero; protection from apoptosis, % (concentration not given with the values); actives 0.8% (n = 300,000); AID 435005;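 active means Every replicate reaches about 75%, or at least half do and their mean reaches it too, limit read from the data; inconclusive means At least half of replicates reach the limit but their mean does not; inactive means Under half of replicates reach the limit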;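 further: higher means more ATP so stronger rescue from cytokine killing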
Jurkat NFkB inh – inhibitors of the PMA/ionomycin-induced NF-kB reporter in Jurkat cells; PMA/ionomycin-induced NF-kB luciferase reporter, luminescence; inhibition, % at 4 µM; actives 0.53% (n = 330,000); AID 435003; in the data active means inhibition above about 50%
697 NFkB inh – inhibitors of the PMA/ionomycin-induced NF-kB reporter in 697 B cells. 697 B-cell NF-kB luciferase reporter, 16 h. inhibition, % at 4 µM. actives 0.33% (n = 330,000). AID 435022; in the data active means inhibition above about 35%
Mdm2-MdmX inh – disrupts the human Mdm2-MdmX interaction; O15151+Q00987; SaOS-2 split-luciferase Mdm2/MdmX complementation, luminescence; inhibition, % at 8 µM; actives 3% (n = 330,000);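 active means inhibition of at least 50% at 8 µM in the primary screen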
Target sequence (O15151 whole entry, looked up): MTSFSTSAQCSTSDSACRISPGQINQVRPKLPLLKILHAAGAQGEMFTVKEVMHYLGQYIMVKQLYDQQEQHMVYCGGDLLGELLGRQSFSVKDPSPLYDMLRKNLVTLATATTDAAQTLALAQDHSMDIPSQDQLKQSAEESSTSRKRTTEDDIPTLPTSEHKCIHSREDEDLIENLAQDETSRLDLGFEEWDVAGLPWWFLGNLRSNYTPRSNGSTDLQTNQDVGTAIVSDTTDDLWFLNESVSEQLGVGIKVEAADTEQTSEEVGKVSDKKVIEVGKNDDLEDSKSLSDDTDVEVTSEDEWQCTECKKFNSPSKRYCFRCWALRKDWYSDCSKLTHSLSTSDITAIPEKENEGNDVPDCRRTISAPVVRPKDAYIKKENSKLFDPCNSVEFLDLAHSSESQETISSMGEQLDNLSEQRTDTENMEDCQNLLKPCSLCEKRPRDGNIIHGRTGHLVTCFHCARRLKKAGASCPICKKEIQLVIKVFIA
Target sequence (Q00987 whole entry, looked up): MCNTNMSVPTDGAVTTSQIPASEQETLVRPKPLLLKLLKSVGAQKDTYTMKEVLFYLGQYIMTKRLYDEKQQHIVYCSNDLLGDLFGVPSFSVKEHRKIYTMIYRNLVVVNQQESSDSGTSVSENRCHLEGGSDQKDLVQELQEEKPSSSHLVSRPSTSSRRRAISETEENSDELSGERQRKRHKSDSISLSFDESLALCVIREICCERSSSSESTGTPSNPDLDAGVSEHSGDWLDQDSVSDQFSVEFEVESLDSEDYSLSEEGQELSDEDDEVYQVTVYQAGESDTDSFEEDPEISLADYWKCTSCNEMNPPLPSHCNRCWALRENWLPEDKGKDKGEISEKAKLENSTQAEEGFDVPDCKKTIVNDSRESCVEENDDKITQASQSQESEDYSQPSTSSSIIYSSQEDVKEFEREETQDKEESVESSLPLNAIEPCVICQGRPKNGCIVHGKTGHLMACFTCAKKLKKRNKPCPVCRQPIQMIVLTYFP
Gli-Sufu block – antagonists of Gli-Sufu signaling. Sufu-KO-LIGHT fibroblasts, Gli luciferase reporter luminescence. inhibition, % at 5 µM. actives 0.74% (n = 340,000). AID 588413;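 active means inhibition above about 55%, limit read from the data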
Mdm2 MdmX conf – confirmation of human Mdm2/MdmX interaction inhibitors; shares compounds with Mdm2-MdmX inh; actives 55% (n = 10,000); Mdm2-MdmX binding, luminescent assay; AID 489028; inhibition, % at 8 µM; in the data active means inhibition above about 40%
Full FLuc ctr – full-length luciferase inhibition in Mdm2/MdmX counter-screen | shares compounds with Mdm2-MdmX inh | SaOS-2 full-length luciferase counterscreen, luminescence | inhibition, % at 8 µM | actives 77% (n = 6,200);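 active means mean inhibition at 8 µM reaching about 37%, which flags the compound as non-specific, limit read from the data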;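 further: p53-null SaOS-2 cells with luciferase driven by a doxycycline-inducible promoter; compound on cells about two nights before reading with doxycycline added after day one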
Of the large screens only hits and unclear results are named; the others gave an inactive call (follow-up assays come after a bar, where shown).

CCOC(=O)c1cnc(-n2nc(C)cc2C)nc1Nc1ccc(N(C)C)cc1	Beta apoptosis 109, Mdm2-MdmX inh 71 | Mdm2 MdmX conf 48 | Full FLuc ctr 61
O=C(CN(CC1CCCO1)C(=O)CNS(=O)(=O)c1ccccc1)NCCc1ccccc1 (centres undefined)	none
O=C(/C=C/c1cccs1)NCc1ccccc1	none
CCOC(=O)c1cnc(-n2nc(C)cc2C)nc1NC1CCCCC1	Mdm2-MdmX inh 86, Gli-Sufu block 82 (no result: Beta apoptosis) | Mdm2 MdmX conf 92 | Full FLuc ctr inactive
CC(=O)Nc1ccc(OC(F)(F)C(F)F)c(NC(C)=O)c1	none
CCOc1ccc(/C=N/NC(=O)c2[nH]c3ccc(C)cc3c2C)cc1	none
Cc1c(C(=O)NCCCN2CCCCC2)oc2ccc3c(c12)C(O)CC1(CCCCC1)O3 (centres undefined)	Mdm2-MdmX inh 76 | Mdm2 MdmX conf inactive | Full FLuc ctr 55
O=C(NC1CCNCC1)C1CC1	none
CCOc1ccc(-c2nnn(CC(=O)NCc3ccc(OC)cc3)n2)cc1OCC	Mdm2-MdmX inh 62 | Mdm2 MdmX conf inactive
CCN1CCN(Cc2ccc(NC(=O)c3cc(NC(=O)c4cc5cccc(OC)c5o4)cc(OC)c3)cc2C(F)(F)F)CC1	Mdm2-MdmX inh 98 | Mdm2 MdmX conf inactive
N#CN(Cc1ccccc1)Cc1ccccc1	none
Cc1ccccc1NC(=O)Cc1nnc(NC(=O)Nc2ccccc2F)s1	Mdm2-MdmX inh 77 | Mdm2 MdmX conf inactive
C/C(=N\Nc1cc(-c2ccccc2)nc(-c2ccccc2)n1)c1ccc(O)c(C)c1	Mdm2-MdmX inh 53 | Mdm2 MdmX conf inactive
O=C(CCc1nc2ccccc2s1)NC1CCOC1=O (centres undefined)	none
CCCCC[C@H](O)/C=C/[C@H]1CCC(=O)[C@@H]1CCCCCCC(=O)N1CCCCC1CO (some centres undefined)	Mdm2-MdmX inh 60 | Mdm2 MdmX conf 44 | Full FLuc ctr 54
Cc1ccccc1Nc1nc(N)nc(CSc2nnnn2-c2ccccc2)n1	none (no result: Beta apoptosis)
CC1CNC(=S)N(c2ccc(F)cc2)C1=O (centres undefined)	none (no result: Beta apoptosis, Jurkat NFkB inh, 697 NFkB inh, Mdm2-MdmX inh)
CCN1CCN(Cc2ccc(NC(=O)c3cc(NC(=O)c4ccno4)cc(OC)c3)cc2C(F)(F)F)CC1	Mdm2-MdmX inh 55 | Mdm2 MdmX conf inactive | Full FLuc ctr 61
CCOc1cc(/C=N/NC(=O)Cn2nc([N+](=O)[O-])cc2C)cc(Br)c1OCc1ccccc1C	Mdm2-MdmX inh 52.2 | Mdm2 MdmX conf 46.9 | Full FLuc ctr 87.0
CCN(CCNC(=O)C1CCN(Cc2nc(-c3ccc(Cl)cc3)oc2C)CC1)c1ccccc1	Mdm2-MdmX inh 51 (no result: Beta apoptosis) | Mdm2 MdmX conf 54 | Full FLuc ctr 48
O=[N+]([O-])c1c(Nc2ccccn2)cc(Cl)c2nonc12	Beta apoptosis 115, Mdm2-MdmX inh 100 | Mdm2 MdmX conf 100 | Full FLuc ctr inactive
COc1ccc(-c2c(C)nn3c(N4CCN(Cc5ccccc5)CC4)cc(C)nc23)cc1OC	Mdm2-MdmX inh 50.4 | Mdm2 MdmX conf inactive
CCc1ccc(NS(=O)(=O)c2c(C)noc2C)cc1	none (no result: Beta apoptosis)
COc1cc2nc(N(C)C)nc(N)c2cc1OC	none
Cc1cc(NCCCn2ccnc2)n2ncc(-c3ccccc3)c2n1	Mdm2-MdmX inh 74 | Mdm2 MdmX conf 70 | Full FLuc ctr 134
COC(=O)C1C(=O)c2c([nH]c(C(=O)OCCOC(C)C)c2C)CC1C (centres undefined)	none
Cc1nc(N)sc1C(=O)N/N=C/c1c[nH]c2ccccc12	Mdm2-MdmX inh 51 | Mdm2 MdmX conf inactive
O=C(NNS(=O)(=O)c1ccccc1Cl)C1COc2ccccc2O1 (centres undefined)	none
CCOc1ccc(Oc2ccc(NC(=O)[C@@H](NC(N)=O)[C@@H](C)CC)cc2)cc1	none
C[C@H](CCC(=O)OCc1cn(CC(=O)c2ccc(O)cc2)nn1)C1CC[C@H]2[C@@H]3CC[C@@H]4C[C@H](O)CC[C@]4(C)[C@H]3C[C@H](O)[C@]12C (some centres undefined)	none (no result: Beta apoptosis, Jurkat NFkB inh, 697 NFkB inh, Mdm2-MdmX inh)
Cc1[nH]n2c(=O)cc(-c3ccc([N+](=O)[O-])cc3)nc2c1-c1ccccc1	Mdm2-MdmX inh 66 | Mdm2 MdmX conf 66 | Full FLuc ctr 39
CC(=O)Nc1ccc(S(=O)(=O)/N=C2\C(=O)c3ccccc3C([O-])=C2n2cc[n+](-c3ccccn3)c2)cc1	Mdm2-MdmX inh 55 | Mdm2 MdmX conf inactive | Full FLuc ctr 52
COc1ccccc1CN1CCC(CNS(=O)(=O)c2cc(-c3cc(C)no3)ccc2C)CC1	Mdm2-MdmX inh 55.7 | Mdm2 MdmX conf 43.9 | Full FLuc ctr 75.0
N#Cc1ccccc1NC(=O)COC(=O)/C=C/c1cn(-c2ccccc2)nc1-c1ccc(Cl)cc1	none (no result: Beta apoptosis, Jurkat NFkB inh, 697 NFkB inh, Mdm2-MdmX inh)
O=c1oc2ccccc2cc1-c1csc(Nc2nc3c(F)cccc3s2)n1	Mdm2-MdmX inh 70 (no result: Beta apoptosis) | Mdm2 MdmX conf 70 | Full FLuc ctr 107
Cc1cccc(-n2ncc3c2CCCC3NC(=O)CN2CCOC2=O)c1C (centres undefined)	none
O=[N+]([O-])c1ccc(COc2ccc(-c3[nH]ncc3-c3ccc(Cl)cc3)c(O)c2)cc1	Mdm2-MdmX inh 82.5 | Mdm2 MdmX conf 51.2 | Full FLuc ctr 42.6
COc1ccc(NC(=O)c2ccco2)cc1NC(=O)COc1ccccc1	none
CC1(C)CC(NC(=O)C2CCN(S(=O)(=O)c3cccc(C(F)(F)F)c3)CC2)CC(C)(C)N1	none
CCN(CCCNC(=O)CCn1c(=S)[nH]c2cc3c(cc2c1=O)OCO3)c1cccc(C)c1	Mdm2-MdmX inh 57 | Mdm2 MdmX conf inactive
Oc1ccc(-c2[nH]ncc2-c2ccc(Cl)cc2)c(O)c1	none
CC(c1ccccc1C(=O)O)c1cc(F)cc2ccccc12 (centres undefined)	none (no result: Beta apoptosis, Jurkat NFkB inh, 697 NFkB inh, Mdm2-MdmX inh)
CN(C)S(=O)(=O)c1ccc(C(=O)Nc2nc(-c3cc4ccccc4o3)cs2)cc1	none
CCOc1ccccc1Nc1nnc(SC(C)C(=O)Nc2nc(-c3ccccc3)cs2)s1 (centres undefined)	Mdm2-MdmX inh 86 | Mdm2 MdmX conf 79 | Full FLuc ctr inactive
CC(C)N=C(NS(=O)(=O)c1ccccc1)C(Cl)(Cl)Cl	Mdm2-MdmX inh 83.5 | Mdm2 MdmX conf 59.9 | Full FLuc ctr 73.7
CSCC[C@H](NC(=O)N1CCn2c1nc1ccccc12)C(=O)NCc1ccco1	none
C=CCc1ccc(OCCOc2cccc3ccc(C)nc23)c(OC)c1	none
CCOC(=O)c1c(CN2CCN(CCO)CC2)n(-c2ccccc2)c2cc(Br)c(O)cc12	none
COc1ccc(N=C2NN=C(c3c(C)[nH]c4ccccc34)CS2)cc1	Mdm2-MdmX inh 54.0 | Mdm2 MdmX conf inactive
COc1ccc(C2CN=NC23CCc2ccccc2C3=O)cc1 (centres undefined)	Mdm2-MdmX inh 66 (no result: Gli-Sufu block) | Mdm2 MdmX conf 53 | Full FLuc ctr 89
Cc1nn(C)c(C)c1Nc1ccc(N2C(=O)C3CC=CCC3C2=O)cc1[N+](=O)[O-] (centres undefined)	none
CCCCCn1nc(C(=O)OCc2nc(N)nc(Nc3ccccc3)n2)c2ccccc2c1=O	none
O=C(N/N=C/c1c(O)ccc2ccccc12)c1[nH]ncc1Br	Beta apoptosis 103, Mdm2-MdmX inh 65, Gli-Sufu block 67 | Mdm2 MdmX conf 76 | Full FLuc ctr 41
CC(C)(C)c1cc(C(=O)N/N=C/c2ccccc2O)n(-c2ccccc2)n1	Beta apoptosis 85, Mdm2-MdmX inh 70 | Mdm2 MdmX conf 77 | Full FLuc ctr inactive
COc1ccccc1-c1cc(-c2ccc(C)cc2)nc(SCc2nnc(-c3ccccc3)o2)c1C#N	none
